# Reference: PubChem BioAssay
# Active and inactive are the calls of the source. Unless noted, no rule for the calls is given here.
# Legend:
# [1] = system: Wnt5a (protein binding on small-molecule microarray); experiment: Wnt5a binders on small-molecule microarray, primary screen, biophysical, 635/667 nm fluorescence (AID 1142); conditions: 635 nm fluorescence, higher = more signal;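 also: fluorescence read at 667 nm with signal to noise per printed feature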
# [2] = cell viability in Huh7 cells, primary screen, cytotoxicity control for HCV replication inhibitor project, CellTiter-Glo luminescence, basal, 48 h (AID 1143); conditions: Huh7 HCV replicon, higher = more signal, called active from +8 up or from −8 down;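 also: Huh7 hepatoma cells carrying a hepatitis C replication reporter with no stimulus; test concentration not given here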
# [3] = P. aeruginosa biofilm formation inhibitors, primary screen, PAO1 strain, BacTiter-Glo luminescence, LB-PBS (AID 1144); conditions: 12 h, higher = more signal
# [4] = CREB reporter modulators without forskolin, primary screen, cell-based, PC12, CRE-LacZ reporter, unstimulated (AID 1145); conditions: no forskolin, luminescence, 4.5 h, higher = more signal, called active from +8 up or from −8 down
# [5] = CREB reporter modulators under forskolin, primary screen, cell-based, PC12, CRE-LacZ reporter, forskolin-stimulated (AID 1146); conditions: luminescence, 4.5 h, higher = more signal, called active from +8 up or from −8 down;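 also: PC12 cells with 6xCRE LacZ reporter stimulated by forskolin 10 µM; beta-galactosidase reporter signal reflecting CREB driven transcription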
# [6] = biological target: Streptavidin (Streptomyces avidinii) (UniProt P22629); experiment: streptavidin binders on small-molecule microarray, primary screen, artefact control for SMM compound annotation, biophysical, 635/667 nm fluorescence (AID 1147); conditions: streptavidin binding, higher = more signal;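 also: signal reflects streptavidin binding to arrayed compounds as a control protein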
# Streptavidin (Streptomyces avidinii), sequence (P22629 whole entry, looked up): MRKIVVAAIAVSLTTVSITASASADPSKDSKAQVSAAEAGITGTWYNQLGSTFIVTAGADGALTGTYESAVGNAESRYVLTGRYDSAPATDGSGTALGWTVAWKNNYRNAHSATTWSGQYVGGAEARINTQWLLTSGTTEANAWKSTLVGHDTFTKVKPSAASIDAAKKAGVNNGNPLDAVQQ
# [7] = small-molecule binders of probe aInhba, primary screen, biochemical, small-molecule microarray, 635/667 nm fluorescence (AID 1148); conditions: higher = more signal;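 also: score merges 667nm spot fluorescence with signal-to-noise for antibody binding to printed compounds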
# Torsin-1A (Homo sapiens) [8] = biological target: Torsin-1A (Homo sapiens) (UniProt O14656); experiment: torsin A binders from cell lysate, primary screen, small-molecule microarray, wild-type, 635/667 nm (AID 1149); conditions: COS7 hTOR1A-WT lysate, 635 nm fluorescence, higher = more signal
# Torsin-1A (Homo sapiens), sequence (O14656 whole entry, looked up): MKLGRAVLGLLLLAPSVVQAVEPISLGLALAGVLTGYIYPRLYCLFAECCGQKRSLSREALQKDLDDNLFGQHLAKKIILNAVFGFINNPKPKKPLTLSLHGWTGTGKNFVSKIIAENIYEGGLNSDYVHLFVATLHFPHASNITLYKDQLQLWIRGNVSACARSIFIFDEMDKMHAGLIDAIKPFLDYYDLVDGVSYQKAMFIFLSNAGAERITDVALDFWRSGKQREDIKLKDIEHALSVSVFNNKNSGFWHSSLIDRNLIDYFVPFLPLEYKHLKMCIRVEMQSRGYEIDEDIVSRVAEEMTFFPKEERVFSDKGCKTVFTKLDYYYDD
# Torsin-1A (Homo sapiens) [9] = biological target: Torsin-1A (Homo sapiens) (UniProt O14656); experiment: small-molecule binders of mutant TOR1A in lysate, primary screen, cell lysate, small-molecule microarray, COS7 lysate, 635/667 nm fluorescence (AID 1150); conditions: COS7 hTOR1A mutant lysate, 635 nm fluorescence, higher = more signal;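 also: score pools 667 nm emission and signal to noise measuring lysate protein binding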
# [10] = system: Sonic hedgehog protein (Shh); experiment: small-molecule binders of Shh protein, primary screen, biochemical, small-molecule microarray, 635/667 nm fluorescence (AID 1151); conditions: small-molecule microarray binding, 635 nm fluorescence; higher = more signal;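 also: Shh protein binding to compounds spotted on small-molecule microarray slides; score combines spot fluorescence intensity with signal-to-noise across triplicate slides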
# [11] = E. coli DRC41 culture turbidity changes, primary screen, E. coli filamentation inducer project, strain DRC41, OD650, 48 h (AID 1152);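 also: E. coli MC1000 strain DRC41 lacking acrAB efflux pump and sulA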; conditions: E. coli DRC41 (acrAB sulA), higher = more signal, called active from +8 up or from −8 down
# [12] = small-molecule binders of probe aLefty1, primary screen, biochemical, small-molecule microarray, 635/667 nm fluorescence (AID 1153); conditions: higher = more signal;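 also: score merges spot fluorescence with signal-to-noise ratio from the scanned slide images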
# [13] = PSAC antagonists in infected red cells, primary screen, cell-based, P. falciparum Indochina, OD700, 1 h (AID 1154); conditions: P. falciparum Indochina infected RBC osmotic lysis, higher = more signal, called active from +8 up or from −8 down
# [14] = PSAC antagonists in infected red cells, primary screen, cell-based, P. falciparum Indochina, OD700, 2 h (AID 1155);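 also: lysis reports solute entry through the parasite surface anion channel PSAC; channel blockers reduce lysis of infected cells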; conditions: P. falciparum Indochina infected erythrocytes, osmotic lysis OD700; higher = more signal, called active from +8 up or from −8 down
# [15] = osmotic lysis modulators in infected erythrocytes, primary screen, PSAC antagonist project, cell-based, P. falciparum Indochina, OD700, 3 h (AID 1156); conditions: higher = more signal, called active from +8 up or from −8 down
# [16] = PSAC antagonists in infected red cells, primary screen, cell-based, P. falciparum Indochina, OD700, 18 h (AID 1157); conditions: P. falciparum Indochina infected erythrocytes, osmotic lysis OD700, 18 h; higher = more signal, called active from +8 up or from −8 down
# [17] = modulators of S6 phosphorylation in cells, primary screen, cell-based, A549, cytoblot, luminescence, serum-stimulated (AID 1158); conditions: A549 phospho-S6 cytoblot, 5 h, higher = more signal;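 also: serum-stimulated A549 lung adenocarcinoma cells; signal is phosphorylated S6 detected by cytoblot immunostaining with HRP secondary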
# [18] = biological target: NADPH oxidase 2 (Homo sapiens) (UniProt P04839); experiment: NOX2-dependent H2O2 signal modulators, primary screen, NOX inhibitor project, cell-based, HEK293-NOX2, PMA-stimulated, Amplex Red fluorescence (AID 1159); conditions: 45 min, higher = more signal, called active from +8 up or from −8 down; also: test concentration not given here
# NADPH oxidase 2 (Homo sapiens), sequence (P04839 whole entry, looked up): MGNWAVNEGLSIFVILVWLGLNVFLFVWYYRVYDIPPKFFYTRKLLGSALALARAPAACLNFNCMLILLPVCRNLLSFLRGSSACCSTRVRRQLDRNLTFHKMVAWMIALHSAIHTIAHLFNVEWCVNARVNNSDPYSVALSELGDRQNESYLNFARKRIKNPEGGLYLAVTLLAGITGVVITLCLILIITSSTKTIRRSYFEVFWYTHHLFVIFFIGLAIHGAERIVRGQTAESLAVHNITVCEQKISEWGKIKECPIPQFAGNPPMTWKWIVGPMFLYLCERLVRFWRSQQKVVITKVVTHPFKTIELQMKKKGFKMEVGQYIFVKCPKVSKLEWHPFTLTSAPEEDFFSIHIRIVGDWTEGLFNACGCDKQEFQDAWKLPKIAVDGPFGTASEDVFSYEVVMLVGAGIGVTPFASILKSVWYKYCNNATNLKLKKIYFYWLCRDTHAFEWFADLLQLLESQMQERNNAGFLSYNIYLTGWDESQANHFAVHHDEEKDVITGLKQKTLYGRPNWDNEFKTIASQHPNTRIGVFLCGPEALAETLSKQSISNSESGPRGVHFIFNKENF
# [19] = biological target: NADPH oxidase 4 (Homo sapiens) (UniProt Q9NPH5); experiment: NOX4-dependent H2O2 signal modulators, primary screen, NOX inhibitor project, cell-based, HEK293-NOX4, tetracycline-induced, Amplex Red fluorescence (AID 1160); conditions: 45 min, higher = more signal, called active from +8 up or from −8 down
# NADPH oxidase 4 (Homo sapiens), sequence (Q9NPH5 whole entry, looked up): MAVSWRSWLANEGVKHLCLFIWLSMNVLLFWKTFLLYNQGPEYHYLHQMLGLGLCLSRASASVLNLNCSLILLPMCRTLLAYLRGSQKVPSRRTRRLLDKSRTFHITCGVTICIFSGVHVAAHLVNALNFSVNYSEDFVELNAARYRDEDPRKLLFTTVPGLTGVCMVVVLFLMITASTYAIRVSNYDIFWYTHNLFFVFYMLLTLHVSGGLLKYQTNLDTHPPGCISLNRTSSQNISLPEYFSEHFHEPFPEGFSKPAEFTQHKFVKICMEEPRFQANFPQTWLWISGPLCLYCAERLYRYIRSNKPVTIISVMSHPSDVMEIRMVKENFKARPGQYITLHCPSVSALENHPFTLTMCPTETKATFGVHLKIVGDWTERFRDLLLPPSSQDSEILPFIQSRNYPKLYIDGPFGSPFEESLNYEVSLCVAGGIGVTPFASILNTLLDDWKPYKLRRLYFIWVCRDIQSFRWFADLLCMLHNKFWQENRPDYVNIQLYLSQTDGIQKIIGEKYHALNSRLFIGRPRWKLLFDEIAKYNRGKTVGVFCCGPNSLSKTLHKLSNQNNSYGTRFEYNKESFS
# [20] = biological target: NADPH oxidase 5 (Homo sapiens) (UniProt Q96PH1); experiment: NOX5-dependent H2O2 signal modulators, primary screen, NOX inhibitor project, cell-based, HEK293-NOX5, Amplex Red fluorescence (AID 1161); conditions: HEK293-NOX5, ionomycin, 45 min, higher = more signal
# NADPH oxidase 5 (Homo sapiens), sequence (Q96PH1 whole entry, looked up): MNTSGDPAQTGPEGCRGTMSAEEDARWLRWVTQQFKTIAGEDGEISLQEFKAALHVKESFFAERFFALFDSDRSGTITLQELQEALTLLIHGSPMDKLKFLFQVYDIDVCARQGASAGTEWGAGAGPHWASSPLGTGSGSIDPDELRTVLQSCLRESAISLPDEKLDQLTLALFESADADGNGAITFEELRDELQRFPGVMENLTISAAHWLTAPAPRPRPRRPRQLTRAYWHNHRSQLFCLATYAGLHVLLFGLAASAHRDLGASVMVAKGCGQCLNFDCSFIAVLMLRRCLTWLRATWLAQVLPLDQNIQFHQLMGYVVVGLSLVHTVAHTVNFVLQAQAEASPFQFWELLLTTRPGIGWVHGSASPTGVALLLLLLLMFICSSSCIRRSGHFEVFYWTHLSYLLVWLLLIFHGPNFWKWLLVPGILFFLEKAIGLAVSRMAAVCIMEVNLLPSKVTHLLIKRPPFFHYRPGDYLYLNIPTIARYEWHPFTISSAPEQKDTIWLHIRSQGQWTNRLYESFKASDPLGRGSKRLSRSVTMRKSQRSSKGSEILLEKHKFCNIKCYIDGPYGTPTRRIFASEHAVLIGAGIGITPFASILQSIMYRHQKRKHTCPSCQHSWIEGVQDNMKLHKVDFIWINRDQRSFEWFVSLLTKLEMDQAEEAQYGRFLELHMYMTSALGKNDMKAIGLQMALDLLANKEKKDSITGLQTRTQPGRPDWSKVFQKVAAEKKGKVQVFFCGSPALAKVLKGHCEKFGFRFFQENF
SMILES,composite z-score [1],z-score [2],z-score [3],z-score [4],z-score [5],composite z-score [6],composite z-score [7],composite z-score (Torsin-1A (Homo sapiens) [8]),composite z-score (Torsin-1A (Homo sapiens) [9]),composite z-score [10],z-score [11],composite z-score [12],z-score [13],z-score [14],z-score [15],z-score [16],z-score [17],z-score [18],z-score [19],z-score [20]
Cc1ccc(S[C@]2(C(=O)NCCCN(C)C)CC(=O)N(Cc3ccccc3)[C@@H]2c2ccc(CO)cc2)cc1,-0.2,-0.533 (inactive),0.294 (inactive),-0.232 (inactive),0.529 (inactive),-0.689,-0.0494,-0.883,-0.623,-1.02,0.239 (inactive),0.136,2.24 (inactive),0.077 (inactive),1.5 (inactive),0.013 (inactive),0.161,-3.38 (inactive),0.6 (inactive),1.89
C[N+](C)(C)CCCCNC(=O)[C@H]1C[C@H]2C(=O)N3CCC[C@H]3C(=O)N2[C@H]1c1ccc(O)cc1,0.554,-0.102 (inactive),0.014 (inactive),-0.821 (inactive),-0.512 (inactive),0.319,-0.164,1.84,1.66,1.86,-0.314 (inactive),-0.0141,0.542 (inactive),0.196 (inactive),-1.66 (inactive),0.0068 (inactive),-0.0429,-2.45 (inactive),-0.739 (inactive),-1.42
C=C(/C(=C/C[C@@H](OC(C)=O)c1ccc(CO)o1)c1cnc2ccccc2c1)C(C)C,1.3,-0.136 (inactive),-0.171 (inactive),0.159 (inactive),-0.731 (inactive),0.17,-0.0448,2.14,0.619,2.04,0.727 (inactive),-0.147,4.83 (inactive),1.28 (inactive),1.74 (inactive),0.332 (inactive),1.04,0.334 (inactive),-1.99 (inactive),-0.957
COc1ccccc1CN1C(=O)c2ccccc2[C@](Cc2ccccc2I)(C(=O)NCc2ccccc2)[C@@H]1c1ccc(CO)cc1,0.0733,-0.553 (inactive),0.166 (inactive),-0.412 (inactive),-0.0005 (inactive),-0.476,0.0627,0.999,2.06,-0.197,-0.0738 (inactive),0.183,2.14 (inactive),-0.0098 (inactive),0.826 (inactive),-0.308 (inactive),-0.266,0.102 (inactive),0.377 (inactive),1.34
C[C@]1(C(=O)NCC(F)(F)F)c2ccccc2C(=O)N(Cc2cc(F)cc(C(F)(F)F)c2)[C@H]1c1ccc(CO)cc1,0.0343,-4.86 (inactive),-0.704 (inactive),0.324 (inactive),0.486 (inactive),-0.388,-0.128,0.135,0.527,0.394,-0.436 (inactive),-0.355,4.43 (inactive),-0.263 (inactive),2.21 (inactive),-0.682 (inactive),2.24,-0.779 (inactive),-2.9 (inactive),-3.61
O=C1C2C=CC(C(O)c3ccc(-c4ccccc4)s3)N(Nc3ccccc3F)C2C(=O)N1c1ccccc1 (stereo not given),0.26,0.0093 (inactive),-0.729 (inactive),0.629 (inactive),0.383 (inactive),1.06,-0.205,0.254,0.404,0.433,-1.69 (inactive),0.282,4.17 (inactive),1.66 (inactive),0.8 (inactive),1.27 (inactive),-0.501,-0.49 (inactive),-4.68 (inactive),-3.41
COC(=O)[C@@]1(Cc2ccc(OC)cc2)[C@H]2c3cc(C(=O)N4CCCC4)n(CCN4CCOCC4)c3C[C@H]2CN1C(=O)c1ccccc1,2.64,-0.267 (inactive),0.356 (inactive),0.966 (inactive),1.64 (inactive),2.02,1.75,0.27,1.71,-0.641,-0.861 (inactive),2.2,0.32 (inactive),-0.288 (inactive),0.366 (inactive),0.225 (inactive),-0.286,0.99 (inactive),-0.245 (inactive),-3.66
CC(C)OC(=O)C1=CCC(c2cccc(Cl)c2)O1 (stereo not given),-0.593,-5.17 (inactive),-2.12 (inactive),-0.471 (inactive),-0.154 (inactive),0.245,-0.191,1.07,-0.268,-1.49,0.504 (inactive),-0.142,26 (active),6.53 (inactive),0.751 (inactive),0.296 (inactive),1.8,-3.89 (inactive),-2.1 (inactive),-4.96
O=C1C2C=CC(C(O)c3ccc(B(O)O)cc3)N(Nc3ccc([N+](=O)[O-])cc3)C2C(=O)N1c1ccccc1 (stereo not given),0.263,-0.307 (inactive),-0.0903 (inactive),-1.07 (inactive),-2.26 (inactive),0.759,0.0785,0.363,0.286,0.221,-1.07 (inactive),0.363,2.01 (inactive),1.21 (inactive),0.136 (inactive),0.606 (inactive),-0.537,-1.73 (inactive),-0.374 (inactive),-3.79
